Source: PubChem BioAssay (National Center for Advancing Translational Sciences (NCATS))
A selection: hits, their analogues and other compounds. The true share with any hit is near 4.7%.
TRHR ag: qHTS for Small Molecule Agonists and Allosteric Enhancers of Human TRH Receptor: Primary Screen for Agonists; Thyrotropin-releasing hormone receptor (Homo sapiens), P34981; TRHR cells, calcium flux fluo-8, FDSS agonist mode; activation, % at 2 µM; 0.18% of 360,000 active; AID 493084, 2011; also: 0% is about no effect
Target sequence (P34981 whole entry, looked up): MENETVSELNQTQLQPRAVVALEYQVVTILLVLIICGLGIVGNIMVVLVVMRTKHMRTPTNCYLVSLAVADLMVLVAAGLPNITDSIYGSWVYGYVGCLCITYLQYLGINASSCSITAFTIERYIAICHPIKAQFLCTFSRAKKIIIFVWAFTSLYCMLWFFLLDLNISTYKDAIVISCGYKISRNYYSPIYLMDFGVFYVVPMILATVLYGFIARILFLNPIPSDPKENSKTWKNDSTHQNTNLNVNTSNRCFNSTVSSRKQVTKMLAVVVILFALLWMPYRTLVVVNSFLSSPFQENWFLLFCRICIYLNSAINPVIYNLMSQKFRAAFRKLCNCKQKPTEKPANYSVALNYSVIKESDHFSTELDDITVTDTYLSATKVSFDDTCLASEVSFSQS
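TRHR-expressing cells loaded with fluo-8 calcium dye; 23 nL library compound pin-transferred, kinetic FDSS fluorescence (Ex 480/Em 530) recorded about 180 s for agonist-induced calcium release, before a 10 nM TRH EC20 addition for potentiator mode.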
D1 agonist: Allosteric Agonists of the Human D1 Dopamine Receptor: qHTS; AID 504660, 2011; 1% of 360,000 active; HEK293 T-REx D1 cells, calcium flux, agonist mode; activation, % at 2 µM; D(1A) dopamine receptor (Homo sapiens), P21728; also: 0% is about no effect
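Tetracycline-induced HEK293 TREx D1 cells, force-coupled to calcium signalling, were dye-loaded with a no-wash calcium kit. Compound was pin-added after a 10 s baseline. Fluorescence was read kinetically at 1 cycle/s for 180 s, with calcium rises flagged as agonism.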
TRHR PAM: qHTS for Small Molecule Agonists and Allosteric Enhancers of Human TRH Receptor: Primary Screen for Enhancers | Thyrotropin-releasing hormone receptor (Homo sapiens), P34981 | AID 493056, 2011 | 0.66% of 360,000 active | TRHR cells, fluo-8 calcium fluorescence, EC20 TRH enhancement | enhancement, % at 2 µM; in the data active = enhancement above about 30%; also: 0% is about no effect
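TRHR-expressing cells loaded with fluo-8 calcium dye were read kinetically (ex 480/em 530) during compound addition, then stimulated with an EC20 of TRH (10 nM final). Enhancement of the Gq-mediated intracellular calcium response was scored.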
D1 antagonist: Antagonist of Human D 1 Dopamine Receptor: qHTS. D(1A) dopamine receptor (Homo sapiens), P21728. HEK293 TREx D1 cells, calcium flux, dopamine EC80; stronger effect = lower value. activity change, negative = inhibition, % at 10 µM. 3.2% of 360,000 active. AID 504652, 2011; in the data active = activity change below about -30%; also: % is scaled to controls: 0 for no effect and ±100 for the full control effect
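After overnight tetracycline induction at 30 C, force-coupled D1 HEK293 cells took up a no-wash calcium dye at room temperature. Compounds were added and monitored 180 s, and the response to EC80 dopamine was then recorded.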
D1 potentiator: Potentiators of Human D1 Dopamine Receptor: qHTS. D(1A) dopamine receptor (Homo sapiens), P21728. 0.036% of 360,000 active. HEK293 TREx D1 cells, calcium flux, dopamine EC20 potentiation. potentiation, % at 10 µM; in the data active = potentiation above about 30%; also: 0% is about no effect
An asterisk follows results filed as active. Rule as the data show it, unless noted: active = activation above about 30%; inactive = the rest.

CCOC(=O)c1ccc(NC(=O)C2=C(C)Nc3nc(SCc4ccc(Cl)cc4)nn3C2c2ccc(C)cc2)cc1 (configuration not stated) was read as TRHR ag -2, D1 agonist 0, TRHR PAM 10, D1 antagonist 2 and D1 potentiator -1.
CCOc1ccc(NC(=O)CN(C)C(=O)c2ccc(OCC3CCCO3)cc2)cc1OCC (configuration not stated) was read as TRHR ag 0, D1 agonist 1, TRHR PAM 0, D1 antagonist -42* and D1 potentiator -10.
For CCC(Sc1nc2cc3c(cc2c(=O)n1CCCCCC(=O)NCc1ccc2c(c1)OCO2)OCO3)C(=O)NCCCOC (configuration not stated) the results were TRHR ag -1, D1 agonist 1, TRHR PAM 1, D1 antagonist -23 and D1 potentiator -3.
CCN1CCN(c2ccc(S(=O)(=O)N3CCCCC3)cc2NC(=O)COc2ccc(Cl)cc2)CC1 was read as TRHR ag 0, D1 agonist 0, TRHR PAM 7, D1 antagonist -43* and D1 potentiator -5.
For CCN(CC)S(=O)(=O)c1ccc2c(c1)c(=O)c(C(=O)N1CCc3ccccc3C1)cn2C the results were TRHR ag -1, D1 agonist 0, TRHR PAM -4, D1 antagonist -37* and D1 potentiator 5.
Screening CC(C)c1ccc(/C=C2\NC(=S)N(Cc3cccnc3)C2=O)cc1 returned TRHR ag -1, D1 agonist 0, TRHR PAM -1, D1 antagonist -37* and D1 potentiator -4.
Screening CC(C)c1nnc(NC(=O)c2cccs2)s1 returned TRHR ag 1, D1 agonist 2, TRHR PAM 1, D1 antagonist -53* and D1 potentiator -17.
`OCC[C@H]1C[C@H](O)[C@@H](O)[C@]2(OCCc3ccccc32)O1` gave TRHR ag 0, D1 agonist 0, TRHR PAM 1, D1 antagonist -1 and D1 potentiator -2.
`COc1ccc(C2=NOC(COc3ccc([N+](=O)[O-])cc3)C2)cc1` (configuration not stated) gave TRHR ag 0, D1 agonist 9, TRHR PAM 1, D1 antagonist -32* and D1 potentiator -10.
`Cc1csc2nc(COC(=O)c3ccc(F)cc3)cc(=O)n12` gave TRHR ag 0, D1 agonist 6, TRHR PAM -2, D1 antagonist -38* and D1 potentiator -6.
Cc1ccc(C)c(Nc2nc3c(S(=O)(=O)c4ccc(C(C)C)cc4)nnn3c3ccsc23)c1 was read as TRHR ag 1, D1 agonist 3, TRHR PAM 4, D1 antagonist -9 and D1 potentiator -1.
Screening O=C1CCCN1CCCNc1ncnc2c1[nH]c1ccc(Cl)cc12 returned TRHR ag 0, D1 agonist 1, TRHR PAM 12, D1 antagonist -88* and D1 potentiator -1.
For COc1ccc(C(=O)NNC(=S)NC(=O)/C=C/c2cccs2)cc1 the results were TRHR ag -1, D1 agonist 3, TRHR PAM 0, D1 antagonist -35* and D1 potentiator 5.
For Cc1ccccc1-c1nc(SCC(=O)NCc2ccco2)c2c(=O)n(C)c(=O)n(C)c2n1 the results were TRHR ag 0, D1 agonist -1, TRHR PAM -1, D1 antagonist 6 and D1 potentiator -1.
For COc1ccc(CC(=O)NCCS(=O)(=O)N2CCN(c3ccccc3)CC2)cc1 the results were TRHR ag 0, D1 agonist 0, TRHR PAM 5, D1 antagonist 25 and D1 potentiator -1.
`CC(C)(C)c1ccc(-c2nnc(NC(=O)c3ccccc3)s2)cc1` gave TRHR ag 1, D1 agonist 2, TRHR PAM 0, D1 antagonist 4 and D1 potentiator -3.
`S=C(Nc1cccc(Cl)c1)NC1CC2CCCC(C1)N2C1CCCC1` (configuration not stated) gave TRHR ag 2, D1 agonist 10, TRHR PAM -1, D1 antagonist -10 and D1 potentiator -11.
Screening COc1ccccc1N1CCN(C(=O)c2ccc3[nH]c4c(c3c2)CC(C)CC4)CC1 (configuration not stated) returned TRHR ag 0, D1 agonist 0, TRHR PAM 3, D1 antagonist -57* and D1 potentiator -3.
CSc1ccc(CCNC(=O)c2ccc(-c3nc(COc4ccccc4)c(C)o3)cc2)cc1 was read as TRHR ag 0, D1 agonist 0, TRHR PAM 3, D1 antagonist -63* and D1 potentiator 0.
O=C(Nc1ccc(Br)cc1Cl)c1ccc2c(=O)n3c(nc2c1)CCC3 was read as TRHR ag 0, D1 agonist 8, TRHR PAM 12, D1 antagonist -4 and D1 potentiator 0.
`CC(=O)c1cc(-c2ccccc2)n(CCC(=O)Nc2ccc(C(C)C)cc2)c1C` gave TRHR ag 5, D1 agonist 63*, TRHR PAM -2, D1 antagonist -20 and D1 potentiator -8.
For COc1cc(NC(=O)NCCc2c(C)nn(C)c2C)cc(OC)c1OC the results were TRHR ag 1, D1 agonist 2, TRHR PAM 2, D1 antagonist 11 and D1 potentiator -1.
CCOC(=O)c1cnc2ccccc2c1Nc1cc(C(=O)O)ccc1C was read as TRHR ag 0, D1 agonist -1, TRHR PAM 37*, D1 antagonist 3 and D1 potentiator 7.
CC(C)c1nc2ccccc2n1CC(O)COC1CCCCC1 (configuration not stated) was read as TRHR ag 0, D1 agonist 1, TRHR PAM 2, D1 antagonist -7 and D1 potentiator -1.
For O=C(NNC(=O)c1cc(Br)c(Br)s1)c1ccncc1 the results were TRHR ag 0, D1 agonist 1, TRHR PAM -1, D1 antagonist -5 and D1 potentiator -6.
